Sampled rows, rich in hits. Any-hit rate of the full collection: about 4.2%.
MITF TRPM1 HTS: activators of MITF-driven TRPM1 promoter reporter, primary screen, cell-based, SK-MEL-5, luciferase, single point | SK-MEL-5 TRPM1-promoter luciferase, 24 h; % of positive control, neutral wells = 0 | activation, % at 12.5 µM | 0.75% of 300,000 active;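 active = mean activation of at least 80% with every replicate also reaching 80%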
FXN GAA850 act: FXN promoter activators, primary screen, cell-based, luciferase luminescence, HEK293 lucGAA850 | HEK293 lucGAA850 FXN promoter luciferase reporter, 24 h; percent of 10 µM SAHA response | activation, % at 6 µM | 0.56% of 360,000 active;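 active = activation above the average of all compounds screened plus 3 SD, cutoff fixed separately per campaign, cut at about 7.5% in these data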
AHR activator: AHR activators, primary screen, cell-based, luminescence, luciferase reporter, human. 2.5% of 320,000 active. AHR-responsive luciferase reporter cells. activation, % at 5 µM. Aryl hydrocarbon receptor (Homo sapiens), P35869; in the data active = activation above about 47%
Wnt act: Wnt/beta-catenin pathway activators, primary screen, cell-based, plate reader, single point. AID 743398, 2014. activation, % at 9.35 µM. Wnt/beta-catenin reporter cell assay, activator. 1.2% of 300,000 active; in the data active = activation above about 30%, passing the limit was not always enough
esBAF inh: Bmi1 luciferase reporter increase in mESCs, primary screen, esBAF inhibitor project, mouse ES cells, Bmi1 luciferase knock-in, single point; 2% of 350,000 active; 24 h; 100% = twice the neutral-well signal; reporter increase, % at 12.5 µM; in the data active = activation above about 40%;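 note: a rise in the Bmi1 reporter signal indicates esBAF inhibition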
AHR act cf: AHR activators, confirmation, cell-based, luminescence, luciferase reporter, human. shares compounds with AHR activator. human cells, AHR-responsive luciferase reporter. activation, % at 9 µM. 87% of 2,300 active; in the data active = activation above about 49%;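 note: HepG2 hepatoma cells carrying a DRE-driven firefly luciferase reporter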
PXR counter: human PXR activators, counter-screen for AHR activator project, cell-based, luciferase luminescence; 88% of 2,300 active; activation, % at 11.6 µM; cell-based PXR reporter; shares compounds with AHR activator; in the data active = activation above about 11%;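 note: human hepatoma DPX-2 cells expressing full-length human PXR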
Of the large screens only hits and unclear results are named; the others gave an inactive call (follow-up assays come after a bar, where shown).

CO[C@@H]1CN(C)C(=O)c2ccc(NC(C)=O)cc2OC[C@H](C)N(Cc2ccncc2)C[C@@H]1C	none (no result: MITF TRPM1 HTS, FXN GAA850 act, AHR activator, Wnt act)
O=C(CSc1ccc(-c2cccs2)nn1)N1CCCCC1	none (no result: Wnt act)
Cc1ccc(NC(=O)Nc2nc3ccccc3s2)cc1NC(=O)Nc1nc2ccccc2s1	AHR activator 53.8
CCc1c(C)sc(NC(=O)c2cccs2)c1C#N	AHR activator 89.6 (no result: esBAF inh) | AHR act cf 90.0 | PXR counter 39.0
CC(=O)c1ccc(NC(=O)CSc2nc(=O)cc(N)n2-c2ccccc2)cc1	esBAF inh 63
O=C(Nc1ccc(Cl)c([N+](=O)[O-])c1)Nc1nc2ccccc2s1	none (no result: MITF TRPM1 HTS, FXN GAA850 act, Wnt act, esBAF inh)
O=c1[nH]ncc(N/N=C\c2ccncc2)c1Cl	none (no result: esBAF inh)
Clc1cccc(-c2ccc(CNCc3ccccn3)o2)c1	AHR activator 121 | AHR act cf 87 | PXR counter 24
CCOC(=O)c1c(NC(=O)c2cccs2)sc(C(=O)N(C)C)c1C	none
O=C(CSc1ccc2ccccc2n1)c1ccc2c(c1)OCO2	AHR activator 102.6 (no result: MITF TRPM1 HTS, Wnt act) | AHR act cf inactive | PXR counter 23.9
Cc1cc(N/N=C\c2ccccc2)nc(-c2ccccc2O)n1	AHR activator 82.3 (no result: esBAF inh) | AHR act cf 107.9 | PXR counter 15.2
CCOc1ccc2nc(NC(=O)CS(=O)(=O)c3ccccc3)sc2c1	none (no result: Wnt act)
CCOc1ccc(C(=O)Nc2cc(NC(=O)c3ccc(OCC)c(Cl)c3)cc(C(=O)O)c2)cc1Cl	none (no result: AHR activator)
Cc1ccc(-c2cc(-c3ccccc3C)[nH]n2)c(O)c1	AHR activator 101.5 (no result: Wnt act) | AHR act cf 136.0 | PXR counter 18.1
COc1ccccc1/C=N\Nc1cn[nH]c(=O)c1Cl	AHR activator 47.9 (no result: esBAF inh)
O=C(NCC1COc2ccccc2O1)c1cccs1 (stereo not drawn)	none
COCCNC(=S)N/N=C/c1ccc(-c2ccc([N+](=O)[O-])cc2)o1	AHR activator 127.9 | AHR act cf 88.9 | PXR counter 10.9
Brc1ccc(C2=CC(c3cccs3)n3ncnc3N2)cc1 (stereo not drawn)	AHR activator 85
O=C(c1ccco1)N1CCN(Cc2c(F)cccc2Cl)CC1	esBAF inh 45 (no result: MITF TRPM1 HTS)
Cc1ccc2[nH]c3c(NCCCN4CCCC4=O)ncnc3c2c1	AHR activator 85.8 (no result: Wnt act) | AHR act cf 84.4 | PXR counter 161.5
CCOc1ccc(OCC)c(NC(=O)c2[nH]c(C)c(C(C)=O)c2C)c1	AHR activator 79.7 | AHR act cf 94.6 | PXR counter 18.8
CCCCNC(=O)C1(C)CCCCN1C(=O)c1ccno1 (stereo not drawn)	none (no result: MITF TRPM1 HTS, AHR activator)
N#C/C(=C\c1ccc(-c2ccc(F)cc2)o1)C(=O)Nc1nc(-c2cccs2)cs1	AHR activator 141.7 (no result: esBAF inh) | AHR act cf 57.5 | PXR counter 22.0
Cc1ccccc1-c1ccc(/C=C2/SC(N3CCOCC3)=NC2=O)o1	none (no result: MITF TRPM1 HTS, esBAF inh)
Cc1cc(NC(=O)c2cccs2)ncc1NC(=O)c1cccc(F)c1	none (no result: Wnt act, esBAF inh)
CCCn1c(-c2cccs2)nc2nc3ccccc3nc21	AHR activator 100.3 (no result: MITF TRPM1 HTS) | AHR act cf 147.3 | PXR counter 37.0
COc1ccc(C)cc1Nc1nc(-c2ccccc2O)nc2ccccc12	none
Cc1ccc(OCCNCc2ccccc2)c(C)c1	none

High-throughput results: PubChem, several laboratories
